# BAZ2B inh: qHTS Assay for Inhibitors of BAZ2B | Potency, µM (doses to about 114 µM), without a hit: top-dose activity change, negative = inhibition, actives largely listed as inhibitors | AlphaScreen BAZ2B-H3K14Ac peptide displacement | Bromodomain adjacent to zinc finger domain protein 2B (Homo sapiens), Q9UIF8 | actives 4.4% (n = 360,000); also: potency is read from the fitted curve at half-maximal effect; % is scaled to controls: 0 for no effect and ±100 for the full control effect; nearly all actives have a fitted effect of over 60% in size
# Target sequence (Q9UIF8 whole entry, looked up, the tested form may be a part): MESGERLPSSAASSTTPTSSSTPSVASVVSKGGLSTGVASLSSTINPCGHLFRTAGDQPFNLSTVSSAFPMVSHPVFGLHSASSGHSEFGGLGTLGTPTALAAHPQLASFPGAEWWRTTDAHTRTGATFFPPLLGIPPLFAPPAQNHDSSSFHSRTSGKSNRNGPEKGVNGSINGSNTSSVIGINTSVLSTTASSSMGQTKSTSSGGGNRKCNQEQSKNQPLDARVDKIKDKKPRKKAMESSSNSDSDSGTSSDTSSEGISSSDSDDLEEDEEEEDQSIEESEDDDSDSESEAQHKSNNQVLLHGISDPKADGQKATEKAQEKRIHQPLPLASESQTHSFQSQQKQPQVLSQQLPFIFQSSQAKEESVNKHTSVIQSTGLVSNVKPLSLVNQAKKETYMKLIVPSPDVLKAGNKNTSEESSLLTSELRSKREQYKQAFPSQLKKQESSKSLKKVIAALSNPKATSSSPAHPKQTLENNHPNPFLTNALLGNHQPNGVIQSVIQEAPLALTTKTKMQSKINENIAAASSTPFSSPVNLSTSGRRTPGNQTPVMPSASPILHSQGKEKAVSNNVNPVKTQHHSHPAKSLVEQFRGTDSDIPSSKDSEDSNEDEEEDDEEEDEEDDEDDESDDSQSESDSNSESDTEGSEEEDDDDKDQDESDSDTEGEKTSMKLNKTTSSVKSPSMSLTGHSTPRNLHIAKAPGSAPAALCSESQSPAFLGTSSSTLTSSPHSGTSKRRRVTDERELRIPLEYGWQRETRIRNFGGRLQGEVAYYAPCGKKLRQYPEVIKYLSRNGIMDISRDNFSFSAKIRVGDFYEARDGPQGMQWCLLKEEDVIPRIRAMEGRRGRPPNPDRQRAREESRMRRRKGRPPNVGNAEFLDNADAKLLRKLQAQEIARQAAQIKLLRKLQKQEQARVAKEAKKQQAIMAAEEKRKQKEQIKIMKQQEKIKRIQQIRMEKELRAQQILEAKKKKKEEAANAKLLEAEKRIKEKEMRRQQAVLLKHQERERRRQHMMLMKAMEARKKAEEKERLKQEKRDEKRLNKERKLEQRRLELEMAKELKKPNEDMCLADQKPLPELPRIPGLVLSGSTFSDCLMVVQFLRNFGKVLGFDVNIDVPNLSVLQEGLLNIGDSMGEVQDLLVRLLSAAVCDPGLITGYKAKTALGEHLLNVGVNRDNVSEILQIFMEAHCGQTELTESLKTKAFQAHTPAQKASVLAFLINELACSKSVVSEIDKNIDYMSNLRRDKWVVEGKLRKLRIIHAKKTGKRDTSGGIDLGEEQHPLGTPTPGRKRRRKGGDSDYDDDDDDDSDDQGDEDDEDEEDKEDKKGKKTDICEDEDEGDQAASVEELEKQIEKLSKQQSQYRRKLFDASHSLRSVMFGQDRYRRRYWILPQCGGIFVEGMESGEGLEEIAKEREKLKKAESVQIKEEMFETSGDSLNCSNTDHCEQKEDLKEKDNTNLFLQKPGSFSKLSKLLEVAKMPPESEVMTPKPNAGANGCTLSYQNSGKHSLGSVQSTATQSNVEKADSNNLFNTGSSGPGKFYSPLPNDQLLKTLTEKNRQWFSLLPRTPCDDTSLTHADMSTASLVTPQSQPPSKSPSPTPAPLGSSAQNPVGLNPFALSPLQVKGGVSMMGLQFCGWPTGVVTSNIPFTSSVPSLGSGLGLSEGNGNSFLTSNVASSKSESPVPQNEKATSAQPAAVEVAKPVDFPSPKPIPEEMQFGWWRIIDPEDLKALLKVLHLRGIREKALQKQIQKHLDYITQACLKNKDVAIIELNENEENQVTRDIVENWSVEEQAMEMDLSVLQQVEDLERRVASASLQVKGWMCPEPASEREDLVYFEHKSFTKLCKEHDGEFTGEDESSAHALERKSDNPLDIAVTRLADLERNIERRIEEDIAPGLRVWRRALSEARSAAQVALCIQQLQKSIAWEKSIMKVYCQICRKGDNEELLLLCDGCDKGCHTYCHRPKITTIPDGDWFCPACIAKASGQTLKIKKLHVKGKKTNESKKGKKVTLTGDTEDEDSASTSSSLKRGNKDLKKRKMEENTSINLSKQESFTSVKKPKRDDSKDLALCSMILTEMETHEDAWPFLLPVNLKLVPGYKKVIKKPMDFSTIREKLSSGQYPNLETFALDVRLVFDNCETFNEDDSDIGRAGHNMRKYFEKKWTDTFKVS
#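 Complex of BAZ2B and biotin-H3K14Ac (50 nM apiece) forms over 30 min at RT, then faces library compounds up to 110 uM for another 30 min; AlphaScreen beads added, 20 min dark incubation, luminescence read.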
# G9a inh: qHTS Assay for Inhibitors of Histone Lysine Methyltransferase G9a; Histone-lysine N-methyltransferase EHMT2 (Homo sapiens), Q96KQ7; G9a H3K9 monomethylation, AlphaScreen, 2 h; Potency, µM (titrated, usually from 102 µM), for the others: top-dose activity, negative = inhibition, hits mostly inhibitors; actives 8.8% (n = 350,000); AID 504332, 2011; also: potency is read from the fitted curve at half-maximal effect; % is scaled to controls: 0 for no effect and ±100 for the full control effect; nearly all actives have a fitted effect of over 75% in size
#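 Compounds were preincubated with 20 nM G9a for 15 min, after which biotinylated H3K9 peptide (500 nM) and SAM (20 uM) started a 2 h room-temperature reaction. Monomethylated product was quantified by antibody-based AlphaScreen chemiluminescence.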
# HP1b chromo inh: HTS for Inhibitors of HP1-beta Chromodomain Interactions with Methylated Histone Tails; Chromobox protein homolog 1 (Homo sapiens), P83916; AlphaScreen HP1-beta / biotin-H3K9me3 peptide binding; Potency, µM (highest dose often 114 µM), inactives show top-dose activity change, negative = inhibition, actives largely listed as inhibitors; actives 0.56% (n = 390,000); AID 540317, 2011; also: potency is read from the fitted curve at half-maximal effect; nearly all actives have a fitted effect of over 70% in size
#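 HP1-beta protein (50 nM final) preincubated 30 min at room temperature with biotinylated H3(1-18)K9me3 peptide (50 nM) in PBS pH 7.4, 0.01% Tween-20, then compound added for 30 min. AlphaScreen streptavidin donor/nickel chelate acceptor beads (10 ug/mL final), 30 min dark, luminescence read.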
# JMJD2A Tudor: qHTS Assay for Inhibitors of JMJD2A-Tudor Domain; Lysine-specific demethylase 4A (Homo sapiens), O75164; AlphaScreen JMJD2A-Tudor / H3K4me3 peptide binding; Potency, µM (top dose mostly 114 µM), without a hit: top-dose activity change, negative = inhibition, actives largely listed as inhibitors; actives 4.4% (n = 390,000); AID 504339, 2011; also: potency is read from the fitted curve at half-maximal effect; % is scaled to controls: 0 for no effect and ±100 for the full control effect; nearly all actives have a fitted effect of over 50% in size
# L3MBTL1 inh: qHTS Assay for the Inhibitors of L3MBTL1. Lethal(3)malignant brain tumor-like protein 1 (Homo sapiens), Q9Y468. AlphaScreen L3MBTL1–H3K9me1 peptide binding. Potency, µM (series often up to 57.1 µM), for inactives: top-dose activity, negative = inhibition, actives largely listed as inhibitors. actives 0.66% (n = 230,000). AID 485360, 2010; also: potency is read from the fitted curve at half-maximal effect; % is scaled to controls: 0 for no effect and ±100 for the full control effect; nearly all actives have a fitted effect of over 60% in size
#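 Displacement of a biotinylated histone H3(1-15) peptide monomethylated at Lys9 (75 nM) from L3MBTL1 (50 nM) was measured by AlphaScreen after a 30 min room-temperature compound incubation; cefsulodin titration served as intraplate control.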
# PI5P4Ka inh: qHTS for Inhibitors of phosphatidylinositol 5-phosphate 4-kinase (PI5P4K); PI5P4Kalpha enzyme, ADP-Glo luminescence, 60 min; active compounds read low; max response, %; actives 1.2% (n = 330,000); AID 652105, 2013; active = max response of -50% or lower; inconclusive = between -30% and -50%; inactive = -30% or higher; also: value at the top dose of about 77 µM; % is scaled to controls: 0 for no effect and ±100 for the full control effect
#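 Enzyme plus substrate dispensed, test compounds pinned in, then ATP (5 microM final) added. After 60 min at RT, ADP-Glo reagent 1 for 45 min and reagent 2 for 30 min preceded luminescence imaging.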
# * marks the source's active call; other numbers are inactive results; ? = inconclusive; . = no result given; [ ] = another dose, or the depositor's remark. Most compounds without a hit are left out; they make up all but 11% or so of the library. Unless noted, calls follow the shape of the dose curve; as a rule, active = well fitted inhibition curve with a large enough effect; inconclusive = small, poorly fitted or top-dose-only effect; inactive = no such curve, though single readings can be large or run the other way.
SMILES,BAZ2B inh,G9a inh,HP1b chromo inh,JMJD2A Tudor,L3MBTL1 inh,PI5P4Ka inh
CCOC(=O)c1ccc(NC(=O)C2Cc3ccccc3C(=O)O2)cc1 (centres undefined),-0.6%,15.1%[59 µM],42.9%,-13.7%,.,.
CCN(CC)CCNC(CC(=O)Nc1ccc(Cl)cc1Cl)C(=O)O (centres undefined),3.8%,8.91µM*,26.3%,-33.2%,2.4%,8.0
Cc1ccc(C(=O)NC(=S)Nc2ccc(N3CCN(C(=O)c4ccco4)CC3)cc2)cc1,?,?,?,?,.,-1.8
COc1ccc(CCN2C(=O)CN(C3CCCCCC3)C(=O)C2c2ccc(C)cc2)cc1OC (centres undefined),-15.4%,-22.8%[59 µM],-0.9%,-28.4%,.,.
Nc1ccc(N2CCCCC2)c2nonc12,25.1µM*,.,?,56.2µM*,?,-13.8
O=C1OC(c2ccccc2)/C(=C(/O)c2ccc(Cl)cc2)C1=O (centres undefined),?,-3.9%[12.7 µM],-5.6%,25.1µM*,.,2.3
COc1ccc(SCC(Cc2ccccc2)N2CCN(CCc3ccccc3)CCC2=O)cc1 (centres undefined),.,.,17.2%,?,.,.
C#CC(C)(C)NS(=O)(=O)c1cc(-c2nnc(Nc3ccc(C)cc3)c3ccccc23)ccc1C,-2.5%,6.7%[59 µM],35.1%,-7.1%,.,.
COc1ccc(-c2nnc3ccc(SCC(=O)Nc4cc(C)on4)nn23)cc1,.,56.2µM*,.,.,.,.
CC(=O)Nc1cccc(C(=O)Nc2ccc(S(=O)(=O)NC3=NCCCCC3)cc2)c1,4.2%,18.7%[0.501 µM],20.0%,-15.2%,0.1%,0.5
O=S(=O)(c1ccccc1)c1nnn2c1nc(N1CCN(c3ccccc3)CC1)c1cc(Cl)ccc12,-3.9%,-40.6%[59 µM],19.4%,-6.2%,.,.
CCC(Oc1ccccc1)C(=O)Nc1ccc(OCc2cc(=O)n3ccc(C)cc3n2)cc1 (centres undefined),6.1%,-4.1%[59 µM],26.9%[57 µM],12.7%,.,.
CCN1CCN(C(c2ccc(OC)c(OC)c2)c2nnnn2C(C)(C)C)CC1 (centres undefined),?,-13.2%[12.7 µM],13.2%,-9.6%[11.4 µM],.,3.0
COc1ccc(Cl)cc1NC(=O)CN(C)C(=O)c1ccc(C)s1,10.7%,?,3.4%,-18.7%,1.0%,2.6
CC(C)Sc1nc2ccccc2[nH]1,-3.7%,56.2µM*,61.9%,1.6%,10.7%,-2.8
CCN(CC)c1cc2c(cc1F)c(=O)c(S(=O)(=O)c1ccc(OC)cc1)cn2CC,0.3%,-12.5%[59 µM],33.8%,-11.2%,.,.
c1ccc(N2CCOCCOCCOCCOCCOCC2)cc1,-18.8%,-9.7%,44.5%,-21.8%,-2.6%,-2.8
CCCS(=O)(=O)c1c(S(=O)(=O)CCC)c2ccc(C(C)=O)cn2c1C(=O)OC,-4.6%,35.5µM*,-2.6%,-9.6%,1.8%,-5.3
COCCNc1oc(-c2ccc(COc3ccc(OC)cc3)o2)nc1C#N,?,-28.7%[59 µM],?,?,.,.
O=C(Cc1ccc(S(=O)(=O)N2CCOCC2)s1)NCC1CCCCC1,?,-22.8%,-9.2%,-22.6%,.,?
CCOC(=O)c1nn(-c2ccccc2C)c(=O)c(C#N)c1C,5.9%,89.1µM*,21.3%,-4.7%,.,-7.2
COCc1nnc(NC(=O)c2ccc(S(=O)(=O)N(C)c3ccccc3)cc2)o1,?,-10.0%[59 µM],53.4%,79.4µM*,14.9%,-3.4
